“And” between values parts separate entries of the source, which are not always exact repeats. Equal values may be shown once. Hit rate of the full screen: of about 5,500 compounds, about 2,000 (36%) were called active. Not shown: some 18% with an inconclusive outcome. Rule as the data show it: active = normalized growth mostly below about 0.91 (no sharp cut-off); inconclusive = no clear call, values can overlap the other calls; inactive = mostly above about 0.92. Some of the results follow.
Experiment: chemical genetic growth profiling, strain panel (AID 1159580);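 also: tested at 20 µM; growth read once vehicle control cultures reached saturation at 30 °C; 1 = growth at the plate median or of vehicle wells; lower values mean less growth of the strain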
Conditions: S. cerevisiae deletion strains, growth OD

Measured: normalized growth

O=C(N[C@@H](CO)[C@H](O)c1ccc([N+](=O)[O-])cc1)C(Cl)Cl
inactive: locus YAL013W, strain DEP1, active compounds read low 1 | locus YAL021C, strain ccr4, active compounds read low 1.01 | locus YAL026C, strain drs2, active compounds read low 1.03 | locus YAL030W, strain snc1, active compounds read low 0.999 | locus YBL061C, strain skt5, active compounds read low 0.995 | locus YBR009C, strain hhf1, active compounds read low 1.03 | locus YBR021W, strain FUR4, active compounds read low 1.03 | locus YBR023C, strain chs3, active compounds read low 1.02 | locus YBR171W, strain sec66, active compounds read low 1.02 | locus YBR229C, strain ROT2, active compounds read low 1 | locus YBR231C, strain swc5, active compounds read low 1.01 | locus YBR279W, strain paf1, active compounds read low 1.02 | locus YCL011C, strain gbp2, active compounds read low 1.02 | locus YCL016C, strain dcc1, active compounds read low 1.02 | locus YCL029C, strain bik1, active compounds read low 1.03 | locus YCL061C, strain MRC1, active compounds read low 0.998 | locus YCL069W, strain vba3, active compounds read low 1.02 | locus YCR088W, strain abp1, active compounds read low 1.02 | locus YDL005C, strain med2, active compounds read low 1 | locus YDL035C, strain GPR1, active compounds read low 0.997 | locus YDL040C, strain nat1, active compounds read low 1.01 | locus YDL074C, strain BRE1, active compounds read low 1.03 | locus YDL101C, strain DUN1, active compounds read low 1.01 | locus YDL134C, strain PPH21, active compounds read low 1 | locus YDL185W, strain tfp1, active compounds read low 1.01 | locus YDL192W, strain arf1, active compounds read low 1.01 | locus YDR001C, strain nth1, active compounds read low 1.02 | locus YDR069C, strain doa4, active compounds read low 1.02 | locus YDR101C, strain arx1, active compounds read low 1.01 | locus YDR137W, strain rgp1, active compounds read low 1.03 | locus YDR150W, strain NUM1, active compounds read low 0.997 | locus YDR159W, strain sac3, active compounds read low 0.982 | locus YDR162C, strain NBP2, active compounds read low 1 | locus YDR195W, strain ref2 1.09 | locus YDR297W, strain sur2, active compounds read low 1.02 | locus YDR318W, strain mcm21, active compounds read low 1.01 | locus YDR334W, strain swr1, active compounds read low 1 | locus YDR335W, strain msn5, active compounds read low 1.01 | locus YDR388W, active compounds read low 1.01 | locus YDR392W, strain spt3, active compounds read low 0.981 | locus YDR502C, strain sam2, active compounds read low 1.01 | locus YEL003W, strain gim4, active compounds read low 1.01 | locus YEL037C, strain rad23, active compounds read low 1.01 | locus YEL061C, strain CIN8 (second series), active compounds read low 1.02 | locus YEL061C, strain CIN8, active compounds read low 0.996 | locus YER015W, strain faa2, active compounds read low 1.02 | locus YER016W, strain bim1, active compounds read low 1.01 | locus YER110C, active compounds read low 1.01 | locus YER111C, strain swi4, active compounds read low 1.02 | locus YER155C, strain BEM2 (second series), active compounds read low 0.993 | locus YER155C, strain BEM2, active compounds read low 1 | locus YER167W, strain BCK2, active compounds read low 0.987 | locus YFR010W, strain ubp6, active compounds read low 1.02 | locus YGL078C, strain dbp3, active compounds read low 1 | locus YGL086W, strain mad1, active compounds read low 0.994 | locus YGL167C, strain pmr1, active compounds read low 1.01 | locus YGL173C, strain kem1, active compounds read low 1.03 | locus YGL227W, strain vid30, active compounds read low 1.04 | locus YGL240W, strain doc1, active compounds read low 0.983 | locus YGL248W, strain PDE1, active compounds read low 0.998 | locus YGL253W, strain hxk2, active compounds read low 1.03 | locus YGR078C, strain PAC10, active compounds read low 1.02 | locus YGR135W, strain pre9, active compounds read low 1.01 | locus YGR229C, strain SMI1, active compounds read low 0.994 | locus YGR252W, strain gcn5, active compounds read low 0.947 | locus YHR013C, strain ard1, active compounds read low 1.01 | locus YHR027C, strain rpn1, active compounds read low 1.02 | locus YHR030C, strain SLT2, active compounds read low 0.998 and 0.975 | locus YHR079C, strain IRE1 (second series), active compounds read low 1.02 | locus YHR079C, strain IRE1, active compounds read low 1 | locus YHR094C, strain hxt1, active compounds read low 1.01 | locus YHR129C, strain ARP1, active compounds read low 1.01 | locus YHR142W, strain chs7, active compounds read low 1.05 | locus YHR200W, strain rpn10, active compounds read low 1.01 | locus YIL066C, strain RNR3, active compounds read low 1.01 | locus YIL073C, strain SPO22, active compounds read low 0.964 | locus YIL125W, strain kgd1, active compounds read low 0.998 | locus YIR030C, strain dcg1, active compounds read low 1.01 | locus YJL092W, strain hpr5, active compounds read low 1.02 | locus YJL095W, strain BCK1 (second series), active compounds read low 1.02 | locus YJL095W, strain BCK1, active compounds read low 1.04 and 0.945 | locus YJL115W, strain asf1, active compounds read low 1.01 | locus YJL129C, strain trk1, active compounds read low 1.01 | locus YJL134W, strain LCB3, active compounds read low 1 | locus YJL154C, strain vps35, active compounds read low 1.03 | locus YJL164C, strain tpk1, active compounds read low 1.03 | locus YJL166W, strain qcr8, active compounds read low 1.02 | locus YJL168C, strain set2, active compounds read low 1.01 | locus YJL187C, strain SWE1 (second series), active compounds read low 1.02 | locus YJR043C, strain POL32, active compounds read low 1.03 | locus YJR066W, strain TOR1, active compounds read low 0.962

— PubChem BioAssay AID1159580 (chemical genetic matrix, 2015)
